VACV mCherry inh = qHTS for Stage-Specific Inhibitors of Vaccinia Orthopoxvirus: mCherry Reporter Primary qHTS. 310,000 tested, 0.63% active. Vaccinia virus mCherry reporter infection, fluorescence. Potency, µM (top dose mostly 36.5 µM), without a hit: top-dose activity change, negative = inhibition, actives largely listed as inhibitors; calls by dose curve; tested in A549 cells; note: potency is the fitted concentration of half-maximal effect; nearly all actives have a fitted effect of over 35% in size
LASV entry inh = qHTS for Inhibitors of binding or entry into cells for Lassa Virus; Lassa virus pseudotype entry inhibition, cell reporter; Potency, µM (series often up to 37.9 µM), for the others: top-dose activity change, negative = inhibition, hits mostly inhibitors; 300,000 tested, 1.2% active; calls by dose curve; tested in HEK293 cells; note: potency is the fitted concentration of half-maximal effect; nearly all actives have a fitted effect of over 50% in size
Vaccinia Venus = qHTS for Stage-Specific Inhibitors of Vaccinia Orthopoxvirus: Venus Reporter Primary qHTS | 330,000 tested, 0.46% active | Vaccinia virus Venus reporter expression, fluorescence | Potency, µM (series often up to 36.5 µM), without a hit: top-dose activity change, negative = inhibition, actives largely listed as inhibitors; calls by dose curve; tested in A549 cells; note: potency is the fitted concentration of half-maximal effect; nearly all actives have a fitted effect of over 30% in size
HCMV antiviral = qHTS Assay for inhibitors of the human cytomegalovirus (HCMV); activity change, negative = inhibition, % at 57.5 µM; AID 1259415, 2018; 410,000 tested, 4.5% active; HFF cells, HCMV-luciferase reporter, 72 h; hits give low values; in the data active = activity change below about -60%; inconclusive = no clear call, values can overlap the other calls; inactive = above about -39%
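After 16 h attachment at 37C, HFF cells received test compound and HCMV-luciferase (1 PFU/cell); reporter luminescence read 72 h later, data normalized against buffer-only and known inhibitor Salinomycin.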
MARV entry inh = qHTS for inhibitors of binding or entry into cells for Marburg Virus; Potency, µM (highest dose often 37.8 µM), for the others: at the highest dose activity change, negative = inhibition, usual class: inhibitors; 300,000 tested, 1.8% active; Marburg virus pseudotyped entry inhibition, cell reporter; calls by dose curve; tested in HEK293 cells; note: potency is the fitted concentration of half-maximal effect
FMDV antiviral = High Throughput Screening for Foot and Mouth Disease Virus Antivirals; 410,000 tested, 1.2% active; FMDV antiviral cell-based qHTS; Potency, µM (doses to about 57.9 µM), for the others: top-dose activity change, negative = inhibition, actives largely listed as inhibitors; calls by dose curve; tested in HEK293T cells; note: read-out not given here; potency is the fitted concentration of half-maximal effect; nearly all actives have a fitted effect of over 45% in size
* hit, by the source's call; i = inactive; ? = inconclusive; · = not tested or not shown; + = active, no number; [ ] = dose if it differs, or a comment. In the library only some 6.5% were active in any assay of this set; here they are far more common. % is set by controls: 0 for no effect and ±100 for the full control effect.

SMILES | VACV mCherry inh | LASV entry inh | Vaccinia Venus | HCMV antiviral | MARV entry inh | FMDV antiviral
Cc1cc(C)nc(NC(=NCCc2c[nH]c3ccccc23)NC(=O)Nc2ccccc2)n1 | ? | ? | ? | ? | 14.6µM* | 0.0%
CCOc1ccc(NS(=O)(=O)c2ccc3[nH]c4c(c3c2)CCCCC4)cc1 | -4.1% | -21.2%[46.1 µM] | -21.2% | -103.0* | · | -0.3%
O=C(CSC1=NNC(c2ccccn2)S1)Nc1cccc(Cl)c1 (centres undefined) | ? | -26.0% | ? | -77.9* | ? | 12.7%
COc1ccc(-c2nc3ccc(NS(=O)(=O)c4ccc(C)cc4)cc3o2)cc1 | 1.1% | -9.3%[46.1 µM] | -8.7% | -13.4 | -26.8%[46.1 µM] | 6.3%
CC1(C)CC2CC(C)(CN2C(=O)c2cc(-c3ccc(O)cc3)on2)C1 (centres undefined) | ? | ? | -15.1% | -60.7* | ? | 33.7%
CCN(CC)S(=O)(=O)c1ccc(S(=O)(=O)Nc2c(C)nn(C)c2C)cc1 | -23.9% | 4.6% | -15.9% | -72.9* | ? | ?
CCc1nnc(NC(=O)c2nc(S(C)(=O)=O)ncc2Cl)s1 | 0.6% | -9.2%[46.1 µM] | 7.7% | -12.2 | -2.0%[46.1 µM] | ?
COc1ccc(C[C@H]2CN3C(=NC[C@@H]3Cc3ccc(O)cc3)N2C[C@H](C)NC(=O)c2ccc(C)c(Br)c2)cc1 | ? | · | 12.6µM* | · | · | -17.5%
N#C/C(=C\c1ccccc1)c1ccccn1 | · | · | · | 2.2 | · | 53.3%
COc1cc(CNCc2cccs2)ccc1OCc1ccccc1 | ? | 11.4% | -13.7% | -30.6 | -84.4% | ·
CCC(c1nnnn1Cc1ccccc1)N(Cc1ccco1)Cc1cc2cc(OC)ccc2[nH]c1=O (centres undefined) | · | ? | -17.4% | -2.2 | -21.2% | ?
Cc1nc2c(o1)CCc1ccccc1[C@H]2O | · | · | · | · | 11.1% | ·
Cc1nc(N=Nc2cc(S(=O)(=O)O)c3cc([N+](=O)[O-])cc(S(=O)(=O)O)c3c2)c(COP(=O)(O)O)c(C=O)c1O | -2.1% | ? | -11.2% | · | 19.9µM* | -23.5%
CCC(=O)N1c2ccccc2CC1C(=O)NCCN1CCN(c2cc(Cl)ccc2C)CC1 (centres undefined) | -15.3% | -1.9%[46.1 µM] | -8.4% | -1.4 | · | ?
O=C1c2ccccc2C(=O)N1CCSc1nc2ccccc2c(=O)n1CCCN1CCOCC1 | i | 13.3% | -11.0% | 25.2 | 13.8%[46.1 µM] | -25.0%
O=C(NC1CCCCCCC1)c1cc(COc2ccc3ncccc3c2)on1 | -24.9% | ? | -17.7% | ? | -19.0%[46.1 µM] | 3.55µM*
Nc1ccccc1N1CCN(C(=O)c2ccccc2)CC1 | -11.7% | 1.7% | -4.1% | -21.1 | -13.4% | -10.1%
COc1ccccc1C(=O)N1CCC(c2noc(-c3ccc(S(=O)(=O)N4CCCC4)cc3)n2)CC1 | -29.9% | -14.1%[46.1 µM] | -25.5% | -84.2* | -13.0%[46.1 µM] | ?
FC(F)(F)c1cccc(NC(=S)NCc2ccc(Cl)cc2)c1 | -8.5% | -16.5% | ? | -90.2* | ? | -27.2%
Cn1ncc2c(Nc3cccc(Cl)c3)nc(Nc3cccc(Cl)c3)nc21 | ? | -24.7%[46.1 µM] | -29.7% | -66.3* | ? | 40.6%
COc1ccc(OC)c(-c2cc(Cl)c3c(c2)CC(CNC(=O)/C=C/c2ccccn2)O3)c1 (centres undefined) | -2.0% | · | -8.3% | · | · | 11.5%
COc1ccc(-c2coc3c(C(=O)NCc4ccco4)cccc23)c(C)c1 | 0.1% | · | -12.9% | ? | · | 0.0%
CCCN1C(=O)c2ccccc2NC1c1ccc(OC)cc1OC (centres undefined) | -2.5% | 4.7% | -9.5% | 52.7 | -7.0% | ·
Cc1nc(SCC(=O)c2cc(C)n(C3CC3)c2C)c2ccccc2n1 | -10.3% | · | ? | ? | · | 10µM*
C/C(=N\OCc1ccc(C#N)cc1)c1ccccc1 | · | · | · | -12.8 | · | 87.4%
SMILES | VACV mCherry inh | LASV entry inh | Vaccinia Venus | HCMV antiviral | MARV entry inh | FMDV antiviral
c1ccc(-c2nc(N3CCOCC3)c3ccccc3n2)nc1 | ? | ? | ? | ? | ? | -19.8%
CCCCN(CCCC)S(=O)(=O)c1ccc(NC(=O)Cc2cccs2)cc1 | · | 9.2µM* | · | -6.8 | ? | -21.7%
C=Cc1ccc(Cn2c(C(=O)O)c(CNCCc3ccccc3)c3ccc(C)cc32)cc1 | -19.2% | 4.2%[46.1 µM] | ? | -89.8* | · | -17.9%
COc1cnc(-c2ccccn2)nc1Sc1c(Cl)cccc1Cl | · | ? | · | -73.0* | ? | -18.3%
CC(C)(C)n1ncc2c(=O)n(CC(=O)OCc3ccccc3)cnc21 | · | ? | -19.1% | ? | ? | 14.1µM*
CCOC(=S)SCC(=O)Nc1nccs1 | -3.2% | -12.5% | -14.2% | 3.2 | ? | 22.4µM*
Cc1cc(C)n2c(Nc3cccc(C(F)(F)F)c3)c(-c3ccsc3)nc2n1 | -28.3% | ? | ? | 0.1 | ? | -20.8%
CCc1ccccc1NS(=O)(=O)c1ccc2[nH]cc(C(=O)N3CCCCC3)c(=O)c2c1 | -8.5% | 14.8%[46.1 µM] | -1.5% | 3.5 | -25.7%[46.1 µM] | -0.7%
Cc1ccc2occ(CC(=O)Nc3ccc(Cl)c(C(F)(F)F)c3)c2c1 | ? | 0.3%[46.1 µM] | ? | -77.7* | ? | -4.0%
Cc1ccc(C(=O)COC(=O)c2ccc3c(c2)C(=O)N(c2cccc4ncccc24)C3=O)cc1 | · | ? | · | -94.1* | ? | ?
O=C(NC1(C(F)(F)F)N=C(c2ccccc2)N(C2CCCCC2)C1=O)c1ccc(F)cc1 (centres undefined) | -0.4% | -10.2%[46.1 µM] | -8.2% | -29.9 | ? | 0.0%
COc1ccc(CCNc2ccc(C(CC(N)=O)NC(=O)c3ccc(Br)cc3)cc2[N+](=O)[O-])cc1 (centres undefined) | -19.2% | · | 12.6µM* | -71.7* | · | -25.0%
CC(C)(C)NC(=O)C12CCC(C)(c3nc4ccccc4nc31)C2(C)C (centres undefined) | · | -10.0% | · | -94.1* | ? | -28.2%
CCc1c(C)sc2c1CCN(Cc1cccc(OC)c1)C2c1ccccc1 (centres undefined) | -26.3% | ? | -5.2% | -85.6* | · | -10.5%
CCCCN(C)C(=O)C1CCCN(c2ncnc3onc(-c4ccc(F)cc4)c23)C1 (centres undefined) | -9.0% | 4.0%[46.1 µM] | -14.5% | 3.4 | · | -18.9%
COc1cc(SC)ccc1C(=O)Nc1ncc(Cl)cc1Cl | -11.4% | ? | -0.6% | 0.2 | -2.1%[46.1 µM] | 37.4%
CCOC(=O)c1cc(-c2ccc(OC)cc2)n(CCC(=O)Nc2ccccc2OC)c1C | -0.9% | ? | -10.8% | -9.9 | · | -26.2%
O=C(NCc1ccccc1)c1ccc2c(c1)sc1nc(-c3ccc(F)cc3)cn12 | -16.9% | 7.8%[46.1 µM] | -5.9% | · | · | -1.5%
S=C(Nc1ccccn1)c1ccccn1 | ? | ? | ? | -81.9* | ? | 0.0%
O=C(CSc1nc2ccccc2[nH]1)Nc1nc(-c2cccc(Br)c2)cs1 | -14.6% | 13.2% | 4.7% | -28.5 | 11.4% | -17.9%
CCOc1ccccc1N1CCN(S(=O)(=O)c2ccc(C3CCCCC3)cc2)CC1 | -10.9% | ? | -7.0% | 6.3 | ? | 0.0%
COc1ccccc1C(=O)Nc1nc2nc(C)c(Cc3ccccc3)c(=O)n2[nH]1 | -3.5% | 14.0%[46.1 µM] | -12.4% | 12.9 | -8.2%[46.1 µM] | -11.4%
CCN(CC(=O)Nc1ccc(OC)c(OC)c1)S(=O)(=O)c1ccc(C)cc1 | · | -1.6% | -11.7% | -33.4 | 0.2% | 12.6µM*
COC(=O)[C@H]1[C@H](CO)[C@H]2Cn3c(cccc3=O)[C@H]2N1Cc1ccccc1F | · | · | · | 4.3 | · | ·
